We go through 55 molecules from the antibiotic and cytotoxicity screens of Wong et al. (2023).

In all, about 39,000 compounds went through this assay and about 1,500 (3.8%) were called active. The list comes from a sample in which actives are over-represented; it also holds similar structures and randomly drawn compounds.

For this experiment, the system named is HSkMC (human skeletal muscle cells). Description: cytotoxicity call (relative viability < 0.9). Particulars: 10 µM.
For `N[C@H]1C[C@H]1c1ccccc1`, the cytotoxicity call was “inactive”.

As for `CC(=O)Nc1ccc(Cl)cc1C`, the cytotoxicity call is “inactive”. Take `C[C@]12CC[C@]3(C)OC[C@](CO)(CO1)N23`: the cytotoxicity call is “inactive”. The result for `COC(=O)[C@H]1O[C@@H]2C[C@H]3O[C@@H](n4cnc5c(N)ncnc54)[C@H](OC)[C@H]3O[C@@]2(O)[C@@H](O)[C@@H]1O` reads “inactive”; that for `OCCN[C@@H]1c2ccccc2[C@H]2CNC[C@H]21`, “inactive”.

Regarding `Cc1nnc(N2CCC[C@]3(CNCCO3)C2)o1`, the cytotoxicity call is “inactive”. On to `C=C(C)[C@@H]1CCC(C)=C[C@H]1c1c(OC)cc(C)cc1OC`, for which the cytotoxicity call was “inactive”. The result for `[N-]=[N+]=NCC(=O)N1CCOCC1` reads “inactive”; that for `CCOC(OCC)P(=O)(O)CCCN`, “inactive”; that for `CCC(=O)CCCCC[C@@H]1NC(=O)[C@H]2CCCCN2C(=O)[C@H]([C@@H](C)CC)NC(=O)[C@H](Cc2cn(OC)c3ccccc23)NC1=O`, “active”. Take `COC(=O)C[C@H]1CC[C@@H]2NC[C@H](O)COC[C@H]2O1`: the cytotoxicity call was “inactive”.

With `CC(C)=CCCC1(C)C=Cc2c(O)c3c(c(CC=C(C)C)c2O1)OC12C(=CC4CC1C(C)(C)OC2(CC=C(C)C(=O)O)C4O)C3=O` (stereo not given), the cytotoxicity call was “active”. On to `O=c1cccc2n1C[C@@H]1C[C@H]2CN(CCO)C1`, for which the cytotoxicity call was “inactive”. With `O=C1C[C@@H](c2ccncc2)C2(CCNCC2)N1`, the cytotoxicity call was “inactive”.

As for `COc1cccc(-c2ccc3c(CCN)c[nH]c3c2)c1`, the cytotoxicity call is “inactive”. `Cc1ccc(C2(CN)CCCCC2)cc1`: the cytotoxicity call is “inactive”. For the molecule `CCN1C[C@]2(OC(=O)c3ccccc3NC(C)=O)CC[C@H](OC)[C@@]34[C@@H]2C[C@@H]([C@@H]13)[C@@]1(O)C[C@H](OC)[C@H]2C[C@@H]4[C@]1(O)[C@H]2OC`, the cytotoxicity call is “inactive”. `CCC(N)C(O)c1ccc(O)c(O)c1.Cl` (stereo not given): the cytotoxicity call was “inactive”. `COc1cc2c(cc1OC)C1C(=O)c3ccc4c(c3OC1CO2)CC(C(C)C)O4` (stereo not given): the cytotoxicity call was “inactive”. Turning to `CN1C(=O)NC(=O)/C(=C\C=C\c2ccco2)C1=O`, the cytotoxicity call is “inactive”. Turning to `COCC12CN(C=O)C3C4C(OC)C1C3(C(OC)CC2O)C1CC2(O)C(OC)C(O)C4(OC(C)=O)C1C2OC(=O)c1ccccc1` (stereo not given), the cytotoxicity call was “inactive”. Consider `CCCCCCCCCC(=O)O[C@@H]1[C@@H](C)[C@]2(O)[C@@H](C=C(CO)C[C@]3(O)C(=O)C(C)=C[C@@H]23)[C@@H]2C(C)(C)[C@@]12OC(=O)CCCCCCCCC`, for which the cytotoxicity call was “active”.

Consider `C[C@H](N)[C@H](O)c1ccc(O)c(O)c1`, for which the cytotoxicity call is “inactive”.

For `Cc1ccc(OC(=O)N(C)C[C@@H]2OCc3ccccc3-c3c(n(C)c4ccccc34)C(=O)N([C@H](C)CO)C[C@@H]2C)cc1`, the cytotoxicity call was “inactive”. As for `CNC(=O)[C@H]1Cn2ccnc2C2(CCNCC2)O1`, the cytotoxicity call was “inactive”.

As for `O=C1C[C@@H](CO)CN1`, the cytotoxicity call was “inactive”. The result for `C1CCN(C[C@H]2CO[C@]3(CNCCOC3)C2)C1` reads “inactive”; that for `COc1ccc(C(CN(C)C)C2(O)CCCCC2)cc1.Cl` (stereo not given), “inactive”; that for `CO[C@H]1[C@@H](O)C[C@@H](O[C@H]2[C@@H](O)C[C@@H](O[C@H]3[C@@H](O)C[C@@H](O[C@H]4CC[C@@]5(C)[C@@H](CC[C@H]6[C@@H]5C[C@@H](O)[C@@]5(C)[C@H](C7=CC(=O)OC7)CC[C@@]65O)C4)O[C@@H]3C)O[C@@H]2C)O[C@@H]1C`, “active”.

Regarding `CC(C)n1cnnc1CCN`, the cytotoxicity call was “inactive”.

With `CO[C@H]1[C@@H](O)[C@@H](C)O[C@H](O[C@H]2CC[C@@]3(C)[C@H]4CC[C@@]5(C)[C@@H](C6=CC(=O)OC6)CC[C@]5(O)[C@@H]4CC[C@]3(O)C2)[C@@H]1O`, the cytotoxicity call was “inactive”.

For the molecule `COC1C(O)C(C)OC(OC2CCC3(C=O)C(CCC4C3CCC3(C)C(C5=CC(=O)OC5)CCC43O)C2)C1O` (stereo not given), the cytotoxicity call was “active”. `CC1=C[C@H]2[C@]3(O)[C@H](C=C(CO)C[C@]2(O)C1=O)[C@H]1C(C)(C)[C@@]1(O)[C@H](O)[C@@H]3C`: the cytotoxicity call was “inactive”. Take `CC(C)(CN)CNc1ccc([N+](=O)[O-])c2cccnc12`: the cytotoxicity call is “inactive”. For the molecule `CCCCOC(=O)C1=CC(=O)CC(C)(C)O1`, the cytotoxicity call is “inactive”.

In the case of `CC(C)=CCCC1(C)C=Cc2c(O)c3c(c(CC=C(C)C)c2O1)OC12C(=CC4CC1C(C)(C)OC2(CC=C(C)C(=O)O)C4=O)C3=O` (stereo not given), the cytotoxicity call is “active”. Turning to `C[C@@]12C(=O)OC(=O)[C@]1(C)[C@H]1CC[C@@H]2O1`, the cytotoxicity call was “active”. Turning to `O=C1[O][SbH]23[O]C(=O)C([O]2)C2[O][SbH]4([O]C(=O)C([O]4)C1[O]3)[O]C2=O`, the cytotoxicity call is “inactive”.

For the molecule `CC(C)=CCC[C@]1(C)C=Cc2c(O)c3c(c(CC=C(C)C)c2O1)O[C@]12[C@H](C[C@@H]4C[C@H]1C(C)(C)O[C@]2(C/C=C(/C)C(=O)O)[C@@H]4O)C3=O`, the cytotoxicity call is “inactive”.

As to `CC(CO)NC(=O)C1C=C2c3cccc4[nH]cc(c34)CC2N(C)C1.O=C(O)C=CC(=O)O` (stereo not given), the cytotoxicity call is “inactive”. In the case of `C[C@@H]1CN([C@H](C)CO)C(=O)c2c(c3ccccc3n2C)-c2ccccc2CO[C@@H]1CN(C)C(=O)Oc1ccccc1`, the cytotoxicity call was “inactive”. The result for `[N-]=[N+]=NCc1ccccc1C[C@]1(C(=O)NCCN2CCOCC2)N=C(c2ccc(OCCCO)cc2)O[C@H]1c1ccccc1N=[N+]=[N-]` reads “inactive”; that for `CC(=O)OC1CCC2(C)C(=CCC3C4CCC(=O)C4(C)CCC32)C1` (stereo not given), “inactive”.

Consider `CC(=O)OC1CCC2(C)C(CCC3C2CCC2(C)C(C4=CC(=O)OC4)C(OC(C)=O)CC32O)C1` (stereo not given), for which the cytotoxicity call is “active”.

Take `CCOc1ccc(CN)cn1`: the cytotoxicity call was “inactive”.

Consider `CC(=O)OC1C(=O)C2(C)C(O)CC3OCC3(OC(C)=O)C2C(OC(=O)c2ccccc2)C2(O)CC(O)C(C)=C1C2(C)C` (stereo not given), for which the cytotoxicity call is “inactive”. Consider `Nc1ccc(-c2ccc(N)cc2)cc1`, for which the cytotoxicity call was “inactive”.

As for `Br.CC(Cc1ccc(O)cc1)NCC(O)c1cc(O)cc(O)c1` (stereo not given), the cytotoxicity call is “inactive”. On to `CC1(C)C(=O)C=CC2(C)C1=C(O)C(=O)C1(C)C2CCC2(C)C(c3ccoc3)CC3OC321` (stereo not given), for which the cytotoxicity call was “active”.

For the molecule `CN1CCOCC12CCN(c1ncccn1)CC2`, the cytotoxicity call is “inactive”.

As for `C[N+]1(C)CCCC(OC(=O)C(O)(c2ccccc2)c2ccccc2)C1.[Br-]` (stereo not given), the cytotoxicity call was “inactive”. Regarding `C[C@H]1[C@H](O)[C@@H](C)/C=C\C=C/CC\C=C/C=C\C=C/C=C\[C@@H](O[C@@H]2O[C@H](C)[C@@H](O)[C@H](N)[C@@H]2O)C[C@H]2O[C@@](O)(C[C@@H](O)[C@@H]2C(=O)O)C[C@@H](O)[C@@H](O)CC[C@@H](O)C[C@@H](O)C[C@@H](O)CC(=O)O[C@H]1C`, the cytotoxicity call was “inactive”.

On to `COc1ccc(OC(=O)N(C)C[C@H]2OCc3ccccc3-c3c(n(C)c4ccccc34)C(=O)N([C@H](C)CO)C[C@@H]2C)cc1`, for which the cytotoxicity call was “inactive”. For the molecule `O=C([O-])Cc1ccccc1.[Na+]`, the cytotoxicity call is “inactive”. The result for `CC12CC(=O)C3C(CCC4=CC(=O)CCC43C)C1CCC2=O` (stereo not given) reads “inactive”.
